Measurements from PubChem BioAssay AID1159580 (chemical genetic matrix, 2015).
In all, about 5,500 compounds went through this assay and about 2,000 (36%) were called active. Another 18% or so got no clear call; they are omitted. No stated cut-off is given here; in the data, active means normalized growth mostly below about 0.91 (no sharp cut-off); inconclusive means no clear call, values can overlap the other calls; inactive means mostly above about 0.92. This is one part of the list.

Experiment: chemical genetic growth profiling, strain panel (AID 1159580);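 further: tested at 20 µM; growth read once vehicle control cultures reached saturation at 30 °C; 1 = growth at the plate median or of vehicle wells; lower values mean less growth of the strain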
Details: growth OD

Measured: normalized growth

COc1ccc(C[C@H](N)C(=O)N[C@@H]2[C@@H](CO)OC(n3cnc4c(N(C)C)ncnc43)[C@@H]2O)cc1 (some centres not stated)
inactive: S. cerevisiae deletion strains, locus YJR075W, strain HOC1, active compounds read low 0.997 | S. cerevisiae deletion strains, locus YKL009W, strain mrt4, active compounds read low 1.03 | S. cerevisiae deletion strains, locus YKL068W, active compounds read low 1.02 | S. cerevisiae deletion strains, locus YKL085W, strain MDH1 (second series), active compounds read low 1.01 | S. cerevisiae deletion strains, locus YKL085W, strain MDH1, active compounds read low 1.01 | S. cerevisiae deletion strains, locus YKL160W, strain elf1, active compounds read low 0.993 | S. cerevisiae deletion strains, locus YKL190W, strain CNB1, active compounds read low 1 | S. cerevisiae deletion strains, locus YKR001C, strain vps1, active compounds read low 1.02 | S. cerevisiae deletion strains, locus YKR026C, strain gcn3, active compounds read low 1 | S. cerevisiae deletion strains, locus YKR091W, strain srl3, active compounds read low 1.02 | S. cerevisiae deletion strains, locus YLL001W, strain dnm1, active compounds read low 0.961 | S. cerevisiae deletion strains, locus YLL026W, active compounds read low 0.987 | S. cerevisiae deletion strains, locus YLL041C, strain sdh2, active compounds read low 1 | S. cerevisiae deletion strains, locus YLR027C, strain aat2, active compounds read low 0.997 | S. cerevisiae deletion strains, locus YLR039C, strain RIC1, active compounds read low 1.04 | S. cerevisiae deletion strains, locus YLR058C, strain SHM2, active compounds read low 1.01 | S. cerevisiae deletion strains, locus YLR102C, strain apc9, active compounds read low 1.01 | S. cerevisiae deletion strains, locus YLR113W, strain HOG1, active compounds read low 0.989 | S. cerevisiae deletion strains, locus YLR221C, strain rsa3, active compounds read low 0.991 | S. cerevisiae deletion strains, locus YLR258W, strain gsy2, active compounds read low 1 | S. cerevisiae deletion strains, locus YLR262C, strain YPT6 (second series), active compounds read low 1.01 | S. cerevisiae deletion strains, locus YLR262C, strain YPT6, active compounds read low 1.04 | S. cerevisiae deletion strains, locus YLR268W, strain sec22, active compounds read low 1.01 | S. cerevisiae deletion strains, locus YLR320W, strain mms22, active compounds read low 1 | S. cerevisiae deletion strains, locus YLR330W, strain CHS5, active compounds read low 1.01 | S. cerevisiae deletion strains, locus YLR342W, strain FKS1 (second series), active compounds read low 0.992 | S. cerevisiae deletion strains, locus YLR342W, strain FKS1, active compounds read low 0.996 | S. cerevisiae deletion strains, locus YLR357W, strain rsc2, active compounds read low 1.01 | S. cerevisiae deletion strains, locus YLR370C, strain arc18, active compounds read low 0.985 | S. cerevisiae deletion strains, locus YLR371W, strain rom2, active compounds read low 1.02 | S. cerevisiae deletion strains, locus YLR384C, strain iki3, active compounds read low 0.979 | S. cerevisiae deletion strains, locus YLR418C, strain cdc73, active compounds read low 0.988 | S. cerevisiae deletion strains, locus YML016C, strain PPZ1, active compounds read low 1.01 | S. cerevisiae deletion strains, locus YML032C, strain rad52, active compounds read low 1.03 | S. cerevisiae deletion strains, locus YML120C, strain ndi1, active compounds read low 0.996 | S. cerevisiae deletion strains, locus YML124C, strain tub3, active compounds read low 1.02 | S. cerevisiae deletion strains, locus YMR058W, strain fet3, active compounds read low 1 | S. cerevisiae deletion strains, locus YMR078C, strain ctf18, active compounds read low 1.02 | S. cerevisiae deletion strains, locus YMR125W, strain sto1, active compounds read low 1.01 | S. cerevisiae deletion strains, locus YMR129W, active compounds read low 0.995 | S. cerevisiae deletion strains, locus YMR205C, strain PFK2, active compounds read low 1 | S. cerevisiae deletion strains, locus YMR223W, strain ubp8, active compounds read low 1.03 | S. cerevisiae deletion strains, locus YMR231W, strain pep5, active compounds read low 0.987 | S. cerevisiae deletion strains, locus YMR263W, strain SAP30, active compounds read low 1 | S. cerevisiae deletion strains, locus YMR307W, strain GAS1, active compounds read low 1.06 | S. cerevisiae deletion strains, locus YNL067W, strain RPL9B, active compounds read low 1 | S. cerevisiae deletion strains, locus YNL071W, strain lat1, active compounds read low 1.01 | S. cerevisiae deletion strains, locus YNL128W, strain TEP1, active compounds read low 1.01 | S. cerevisiae deletion strains, locus YNL153C, strain GIM3, active compounds read low 0.988 | S. cerevisiae deletion strains, locus YNL183C, strain NPR1, active compounds read low 0.935 | S. cerevisiae deletion strains, locus YNL209W, strain ssb2, active compounds read low 0.996 | S. cerevisiae deletion strains, locus YNL233W, strain BNI4, active compounds read low 1 | S. cerevisiae deletion strains, locus YNL248C, strain rpa49, active compounds read low 1.01 | S. cerevisiae deletion strains, locus YNL250W, strain rad50, active compounds read low 1.04 | S. cerevisiae deletion strains, locus YNL271C, strain bni1, active compounds read low 1.01 | S. cerevisiae deletion strains, locus YNL298W, strain CLA4, active compounds read low 1.01 | S. cerevisiae deletion strains, locus YNL307C, strain MCK1, active compounds read low 1.04 | S. cerevisiae deletion strains, locus YNL322C, strain KRE1 (second series), active compounds read low 0.994 | S. cerevisiae deletion strains, locus YNL322C, strain KRE1, active compounds read low 1.01 | S. cerevisiae deletion strains, locus YNR049C, strain mso1, active compounds read low 0.987 | S. cerevisiae deletion strains, locus YNR052C, strain pop2, active compounds read low 1.02 | S. cerevisiae deletion strains, locus YOL006C, strain TOP1, active compounds read low 1.02 | S. cerevisiae deletion strains, locus YOL012C, strain htz1 0.862 | S. cerevisiae deletion strains, locus YOL147C, strain pex11, active compounds read low 1.02 | S. cerevisiae deletion strains, locus YOR001W, strain rrp6, active compounds read low 0.988 | S. cerevisiae deletion strains, locus YOR061W, strain CKA2, active compounds read low 1.01 | S. cerevisiae deletion strains, locus YOR069W, strain VPS5, active compounds read low 0.996 | S. cerevisiae deletion strains, locus YOR070C, strain gyp1, active compounds read low 0.984 | S. cerevisiae deletion strains, locus YOR080W, strain dia2, active compounds read low 0.992 | S. cerevisiae deletion strains, locus YOR083W, strain WHI5, active compounds read low 1.02 | S. cerevisiae deletion strains, locus YOR106W, strain vam3, active compounds read low 0.984 | S. cerevisiae deletion strains, locus YOR136W, strain idh2, active compounds read low 1.02 | S. cerevisiae deletion strains, locus YOR144C, strain elg1, active compounds read low 1.01 | S. cerevisiae deletion strains, locus YOR184W, strain ser1, active compounds read low 1.04 | S. cerevisiae deletion strains, locus YOR231W, strain MKK1, active compounds read low 0.961 | S. cerevisiae deletion strains, locus YOR265W, strain rbl2, active compounds read low 0.991 | S. cerevisiae deletion strains, locus YOR270C, strain vph1, active compounds read low 0.993 | S. cerevisiae deletion strains, locus YOR290C, strain snf2, active compounds read low 1 | S. cerevisiae deletion strains, locus YOR316C, strain cot1, active compounds read low 1.02 | S. cerevisiae deletion strains, locus YPL051W, strain arl3, active compounds read low 0.976 | S. cerevisiae deletion strains, locus YPL055C, strain LGE1, active compounds read low 1 | S. cerevisiae deletion strains, locus YPL078C, strain atp4, active compounds read low 0.972 | S. cerevisiae deletion strains, locus YPL106C, strain sse1, active compounds read low 0.996 | S. cerevisiae deletion strains, locus YPL240C, strain hsp82, active compounds read low 0.986 | S. cerevisiae deletion strains, locus YPL241C, strain CIN2, active compounds read low 1 | S. cerevisiae deletion strains, locus YPL256C, strain CLN2, active compounds read low 0.965 | S. cerevisiae deletion strains, locus YPR119W, strain clb2, active compounds read low 1.01 | S. cerevisiae deletion strains, locus YPR141C, strain kar3, active compounds read low 1.03 | S. cerevisiae deletion strains, locus YPR163C, strain tif3, active compounds read low 1.02 | S. cerevisiae deletion strains, locus YPR167C, strain met16, active compounds read low 1.02 | S. cerevisiae deletion strains, strain wtn01, active compounds read low 0.986 | S. cerevisiae strains, strain wild type, active compounds read low 1.01
